Bioassay records as filed in PubChem.
FBPA coupling cs – qHTS Assay for Inhibitors of Fructose-1,6-bisphosphate Aldolase from Giardia Lamblia: Coupling assay counterscreen; coupling enzyme system counterscreen, AmpLite Red fluorescence; 290,000 tested, 0.67% active; AID 2472, 2010; activity change, negative = inhibition, % at 58.2 µM, hits read low; in the data active means activity change below about -30%
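Final compound at 57.5 uM, incubated 10 min at RT with coupling enzyme reagent (glyceraldehyde-3-phosphate), then 20 min with substrate and AmpLite Red detection. Fluorescence read at 525/598 nm; tests interference with the coupling assay, not aldolase inhibition.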
gsp ag – qHTS for Agonist of gsp, the Etiologic Mutation Responsible for Fibrous Dysplasia/McCune-Albright Syndrome: qHTS | 340,000 tested, 0.13% active | gsp mutant cells, cAMP HTRF, 30 min | Potency, µM (top dose mostly 76.9 µM), most hits filed as activators; active means well fitted activation curve with a large enough effect; inconclusive means small, poorly fitted or top-dose-only effect, or another doubt; inactive means no such curve, though single readings can be large or run the other way; cell line not stated here;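 further: phosphodiesterase inhibitor Ro 20-1724 added with compounds to block cAMP breakdown; nearly all actives have a fitted effect of over 60% in size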
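Cells in DMEM/10% FBS with G418 were pretreated with compounds in DMSO plus […] (300 uM stock) for 30 min at 37C. cAMP was measured by HTRF (cAMP-d2 plus anti-cAMP antibody-K) after 30 min at room temperature.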
gsp antag – qHTS for Antagonists of gsp, the Etiologic Mutation Responsible for Fibrous Dysplasia/McCune-Albright Syndrome: qHTS; gsp-mutant cells, cAMP HTRF, 30 min; Potency, µM (doses to about 76.9 µM), actives largely listed as inhibitors; 340,000 tested, 0.4% active; AID 624288, 2012; calls by dose curve; cell line not stated here;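 further: intracellular cAMP measured with PDE inhibitor Ro 20-1724 present during compound exposure; nearly all actives have a fitted effect of over 65% in size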
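HTRF cAMP measurement after 30 min RT detection following 30 min, 37C compound treatment alongside […] (added as 300 uM solution) in G418-selected cells seeded at 2000/well and grown 16–24 h.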
RXFP1 agonist – qHTS Assay for Agonists of the Relaxin Receptor RXFP1 | Potency, µM (series often up to 57.5 µM), most hits filed as activators | AID 2676, 2010 | Relaxin receptor 1 (Homo sapiens), Q9HBX9 | HEK293T-RXFP1 cAMP TR-FRET, 30 min; response scale: percent of porcine relaxin response, buffer zero | 370,000 tested, 0.3% active; active means well fitted activation curve with a large enough effect; inconclusive means small, poorly fitted or top-dose-only effect; further: nearly all actives have a fitted effect of over 60% in size
Target sequence (Q9HBX9 whole entry, looked up): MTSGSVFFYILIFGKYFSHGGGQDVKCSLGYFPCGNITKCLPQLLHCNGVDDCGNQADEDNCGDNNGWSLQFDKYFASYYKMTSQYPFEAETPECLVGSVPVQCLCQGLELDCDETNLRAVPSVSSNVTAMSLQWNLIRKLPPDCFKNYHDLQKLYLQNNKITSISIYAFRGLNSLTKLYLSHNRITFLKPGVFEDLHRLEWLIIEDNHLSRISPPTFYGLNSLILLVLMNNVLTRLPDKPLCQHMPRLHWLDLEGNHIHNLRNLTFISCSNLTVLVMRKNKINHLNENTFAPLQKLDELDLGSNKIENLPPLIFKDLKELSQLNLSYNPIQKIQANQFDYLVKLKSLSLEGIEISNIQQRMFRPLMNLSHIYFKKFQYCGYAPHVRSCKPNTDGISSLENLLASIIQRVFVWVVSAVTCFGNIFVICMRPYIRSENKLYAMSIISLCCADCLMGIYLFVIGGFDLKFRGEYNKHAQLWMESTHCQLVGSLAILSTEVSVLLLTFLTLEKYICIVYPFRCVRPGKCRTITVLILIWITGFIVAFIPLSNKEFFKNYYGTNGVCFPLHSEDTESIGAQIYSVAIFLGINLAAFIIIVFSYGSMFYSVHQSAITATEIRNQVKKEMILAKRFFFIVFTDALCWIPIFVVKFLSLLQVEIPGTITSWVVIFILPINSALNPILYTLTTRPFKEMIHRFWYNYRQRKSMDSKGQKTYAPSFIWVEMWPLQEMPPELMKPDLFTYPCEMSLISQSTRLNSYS
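HEK293T cells stably expressing RXFP1 were pretreated with the PDE4 inhibitor Ro 20174, exposed to compounds for 30 min at 37C, lysed, and cAMP was read by TR-FRET. Data normalized to buffer (basal) and 29 nM porcine relaxin (100%).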
Giardia kill – Small Molecules that selectively kill Giardia lamblia: qHTS. Giardia lamblia trophozoite viability. 340,000 tested, 0.15% active. AID 540267, 2011. activity change, % at 7.66 µM, hits read low; in the data active means activity change below about -80%; inconclusive means between about -30% and that limit;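 further: parasites exposed to compound for two days anaerobically before the ATP read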
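Anaerobic 48 hrs incubation at 37 deg C of 100 trophozoites/well with test compounds; ATPLite 1-Step luminescence, 15-30 min RT, reports cellular ATP as viability.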
RXFP1 antagonist – qHTS Assay for Antagonists of the Relaxin Receptor RXFP1; Relaxin receptor 1 (Homo sapiens), Q9HBX9; activity change, negative = inhibition, % at 57.5 µM; AID 1259400, 2018; HEK293-RXFP1, relaxin-stimulated cAMP HTRF, 30 min; hits give low values; 350,000 tested, 0.59% active;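 active means activity change of -60% or lower, but not beyond a set lower limit; inconclusive means change between -60% and -40%, or beyond the set limit; inactive means change above -40%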
A number is an active result; – = inactive; ? = inconclusive; · = not tested or not shown; ! = not confirmed by another sample; [ ] = dose if it differs, or a comment. Only some compounds are listed: those with a hit (about 1.6% of all), similar ones and a draw of the others.

SMILES | FBPA coupling cs | gsp ag | gsp antag | RXFP1 agonist | Giardia kill | RXFP1 antagonist
CC(C)(C)c1cc[n+](/C(C(=S)NC2CC2)=C(/[O-])c2ccc(Cl)s2)cc1 | -44 | – | – | – | – | –
CN(C)[C@@H]1C(=O)C(C(N)=O)=C(O)[C@@]2(O)C(=O)C3=C(O)c4c(O)cccc4C[C@H]3C[C@@H]12 | · | · | · | · | · | –
O=S(=O)(NCc1ccccn1)c1cc(OCC(F)(F)F)ccc1OCC(F)(F)F | – | – | – | – | – | –
CC(=O)NC1=C(N(C)C2CCS(=O)(=O)C2)C(=O)c2ccccc2C1=O (stereo not given) | -70.5 | –[15.4 µM] | – | – | – | –
CSc1sc(C)cc1C1C(C#N)=C(N)N(c2cccnc2)C2=C1C(=O)CC(C)(C)C2 (stereo not given) | – | ? | ? | – | – | –
Cc1ccc(OCC(=O)N(Cc2ccco2)Cc2ccco2)cc1C | · | · | · | – | · | -60.4
Cc1cc(C)c(Cn2c3ccccc3c3cnn(CC(=O)NCCN4CCOCC4)c(=O)c32)c(C)c1 | – | – | – | – | – | -64
Cc1ccc(C(=O)Nc2ncc([N+](=O)[O-])s2)cc1 | – | – | 25µM | – | -86 | –
Cc1cc2c(nc1C)CCCCN2C[C@H](C)O/N=C1/[C@H]2O[C@@H]2[C@@H](O)[C@H]2[C@H]1CCn1c(=O)n(-c3ccccc3)c(=O)n12 | – | · | · | · | · | ·
Cc1cccc(CCN(CC(=O)NC2CCCCC2)C(=O)c2csnn2)c1 | – | –[15.4 µM] | – | – | – | –
COC(=O)c1cc(=O)c(O)c2c(O)c(O)ccc2c1 | -31 | · | · | · | · | ·
Cc1cccn2c(=O)c(-c3nnn[nH]3)cnc12 | · | · | · | · | · | –
CC1COC(Cn2c3ccccc3c3ccccc32)O1 (stereo not given) | – | –[15.4 µM] | – | – | – | –
O=C(O)c1ccccc1-c1nc2ccccc2[nH]1 | – | –[15.4 µM] | – | – | – | –
O=C(CCc1nc2ccccc2s1)N1CCN(c2ccccc2)CC1 | – | – | – | – | – | –
Cc1cccc(CN2C(=O)/C(=C\c3ccc(C(=O)NCCN4CCOCC4)cc3)Sc3ccccc32)c1 | · | ? | – | – | – | -87
Cc1nc(-c2ccc(S(=O)(=O)N(Cc3ccccc3)C(C)C)cc2)co1 | · | · | · | – | · | ·
CCOC(=O)c1c(C)[nH]c2c1cc(O)c1ccccc12 | -33.2 | – | – | – | – | –
Cc1cccc(S(=O)(=O)Nc2ccc(C)c3c2OC(C)(C)C3)c1 | -44 | – | – | – | – | –
Cc1cc(C(=O)N2CCc3ccccc3C2)c(C)o1 | · | – | – | · | – | –
O=[N+]([O-])c1cccc(-c2csc(N/N=C/c3cccc(O)c3)n2)c1 | – | –[15.4 µM] | – | – | – | -67.1
Cc1sc(N/N=C/c2ccco2)nc1-c1ccccc1 | – | – | – | – | – | -89.0
O=[N+]([O-])c1c(NCCCO)cc(Sc2nc3ccccc3s2)c2nonc12 | – | – | – | – | – | -73.2
COc1cc(/C=C2\SC(=Nc3ccccc3)N(CCc3c[nH]c4ccccc34)C2=O)ccc1OC(C)C(=O)O (stereo not given) | – | –[15.4 µM] | 35.5µM | – | – | –
O=[N+]([O-])c1ccc(Cl)c2c1C1C=CCC1C(c1ccccn1)N2 (stereo not given) | – | –[15.4 µM] | – | – | – | -118
SMILES | FBPA coupling cs | gsp ag | gsp antag | RXFP1 agonist | Giardia kill | RXFP1 antagonist
Cc1ccc(C(=O)NC(=S)Nc2ccc(-c3cc4ccccc4oc3=O)cc2)c(C)c1 | – | 20µM | – | – | – | –
CCCCn1c(=O)[nH]c(=O)c2c1nc(Cn1ncc(Cl)c(Cl)c1=O)n2CCC | – | –[15.4 µM] | – | 25µM | – | –
Cc1csc2nc(COC(=O)c3ccccc3NC(=O)c3ccc(C(C)(C)C)cc3)cc(=O)n12 | · | · | · | – | · | –
Cc1cc[n+](C2=C([O-])c3ccccc3C(=O)/C2=N\S(=O)(=O)c2cccs2)cc1C | -62.8 | – | – | – | – | –
COC(=O)C1=C(C)OC(N)=C(C#N)C1c1ccccc1 (stereo not given) | – | – | – | – | – | –
CC(C)CN1CCC(=O)N(CCC#N)CC1 | – | – | – | – | – | ·
CC[N+]1(C)CCC(O)(c2ccc(OC)cc2)C(C(=O)c2ccc(OC)cc2)C1 (stereo not given) | · | – | – | · | – | –
Cc1ccc(O)c(N=Cc2cc(Cc3ccccc3)cc([N+](=O)[O-])c2O)c1 | – | –[15.4 µM] | ? | – | – | ?
O=C(NC(=S)NNC(=O)c1ccccc1O)c1ccco1 | – | –[15.4 µM] | – | – | – | –
COc1ccccc1N(CC(=O)NC1CCCC1)C(=O)CNC(=O)c1cccs1 | – | – | – | – | – | –
CNC(=O)Oc1ccc2c(c1)[C@@]1(C)CCN(C)[C@@H]1N2C | -44! | · | · | · | · | ·
O=C1CC(Nc2ccc(N3CCOCC3)cc2)C(=O)N1c1cccc(C(F)(F)F)c1 (stereo not given) | -36 | – | – | – | – | ·
CSc1ccc(CCNC(=O)CCCn2c(=O)c3cccn3c3ccccc32)cc1 | · | · | · | – | · | -75
COc1cc(C(=O)NC2(C(F)(F)F)C(=O)NC(C)=C2C#N)cc(OC)c1OC (stereo not given) | · | · | · | – | · | –
CCOc1cc(-c2ccc(OC(=O)c3ccccc3)c(OC)c2)cc(=O)c2c(C)oc(C)c12 | · | · | · | – | · | -98
CCOC(=O)c1cnc2c(C)c(C)ccc2c1NCCN1CCOCC1 | – | –[15.4 µM] | – | – | – | –
O=C(Nc1ccc2nc(SCC(=O)N3CCOCC3)sc2c1)c1cccc(Br)c1 | · | · | · | – | · | -97.8
CC(=O)c1c(C)[nH]c(C(=O)OCc2csc(CC(=O)Nc3ccccc3C)n2)c1C | · | ? | 25.1µM | · | – | –
O=C(CSCc1ccc(Cl)cc1)N/N=C/c1ccccc1 | -37 | – | – | – | – | –
Cn1c(=O)c2c(nc(CCC3CCCC3)n2C)n(C)c1=O | · | 11µM | – | · | – | –
CC[C@H](C)[C@H](NC(=O)[C@H](Cc1ccc(O)cc1)NC(=O)[C@@H](NC(=O)[C@H](CCCN=C(N)N)NC(=O)[C@@H](N)CC(=O)O)C(C)C)C(=O)N[C@@H](Cc1cnc[nH]1)C(=O)N1CCC[C@H]1C(=O)N[C@@H](Cc1ccccc1)C(=O)N[C@@H](Cc1cnc[nH]1)C(=O)N[C@@H](CC(C)C)C(=O)O | – | · | · | · | · | ·
COc1ccc(OC)c(C(=O)CSc2nc3cccnc3n2C)c1 | -40 | – | – | – | – | –
CO/N=C/c1ccc(Sc2ccccc2)c([N+](=O)[O-])c1 | – | – | – | – | – | –
O=[N+]([O-])c1ccc(/C=N\O)o1 | · | · | · | · | · | –
O=C(Nc1ncc([N+](=O)[O-])s1)C1CC(=O)N(c2ccc(F)cc2)C1 (stereo not given) | – | –[15.4 µM] | – | – | -86 | –
